Peg3 promoter: Peg3 promoter activity inhibition; actives 1.7% (n = 360,000); inhibition, % at 20 µM; HeLa PEG-Prom luciferase reporter, luminescence, overnight; AID 588405;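 active means inhibition of at least 50% at 20 µM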
TWEAK-Fn14 inh: TWEAK-Fn14 signaling inhibition; TWEAK-stimulated Fn14 reporter cells, luciferase luminescence, 8 h; inhibition, % at 10 µM; actives 2% (n = 360,000); in the data active means inhibition above about 50%
LMP1 NFkB inh: inhibitors of Epstein-Barr LMP1-induced NF-kappaB reporter. LMP1-induced NF-kappaB luciferase reporter cells, luminescence. inhibition, % at 12.5 µM. actives 0.69% (n = 350,000); in the data active means inhibition above about 41%; inconclusive means no clear call, values can overlap the other calls
Shn3 3UTR inh: inhibitors of Schnurri-3 3'UTR reporter in osteoblasts; actives 0.52% (n = 360,000); Clone20 osteoblast Shn3 3'UTR firefly luciferase, 24 h; AID 588674; inhibition, % at 12.5 µM;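 active means mean inhibition of at least 75% with every replicate also reaching 75%; inconclusive means mean inhibition at least 75% but some replicate below; inactive means mean inhibition below 75%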
MITF TRPM1 inh: MITF TRPM1 promoter inhibition in SK-MEL-5 cells; SK-MEL-5 TRPM1 promoter luciferase, 24 h; AID 488899; actives 0.83% (n = 330,000); inhibition, % at 12.5 µM;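 active means mean inhibition across replicates of 60% or more, whatever share of single replicates reaches that level; inconclusive means some that reach 60%, reason not given; inactive means mean inhibition across replicates below 60%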
TROY NFkB inh: TROY signaling inhibition | Q293 LMP1-TROYcd NF-kB luciferase reporter, 4 h | inhibition, % at 10 µM | actives 0.98% (n = 360,000);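 active means compounds whose plate-normalised and pattern-corrected inhibition of the luciferase reporter signal at the single screening dose is 50% or more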
Numbers stand for hits; - = inactive; ? = inconclusive; . = no result given. This is a sample that favours compounds with a hit; in the whole collection about 4.1% have one here.

SMILES	Peg3 promoter	TWEAK-Fn14 inh	LMP1 NFkB inh	Shn3 3UTR inh	MITF TRPM1 inh	TROY NFkB inh
O=C1N=C(N2CCN(c3ccccc3)CC2)S/C1=C\c1cn[nH]c1-c1ccccc1	-	-	-	-	-	-
CCc1ccc(/C=C2\SC(=S)N(CCCC(=O)N(CCO)c3ccccc3)C2=O)cc1	76.4	-	-	-	.	-
COc1ccc(CCNc2cc(N3CCN(C(=O)c4ccccc4F)CC3)ccc2[N+](=O)[O-])cc1OC	-	93	-	88	83	-
COc1cc2c(cc1NC(=O)C(C)NCc1ccccc1)oc1ccccc12 (centres undefined)	-	-	-	-	-	-
CC(C)CC(NC(=O)C1CCC(C)CC1)C(=O)Nc1ccc2c(c1)OCCO2 (centres undefined)	-	68.3	-	-	-	-
Cc1ccnc(NC(=O)c2ccc3c(c2)NC(=O)C(C)S3)c1 (centres undefined)	-	67	-	-	-	-
COc1ccc(N=Cc2cc(Cl)ccc2O)cc1Cl	-	-	-	-	-	-
Cc1nc2c(c(C)nn2-c2ccccc2)c(C)c1CCC(=O)Nc1ccc(CN2CCCC2)cc1	55	-	-	-	-	-
O=C(CSc1nnnn1-c1ccccc1)Nc1nsc(-c2ccccc2)n1	-	-	-	-	-	-
Cn1ccsc1=NC(=O)c1cccc(OC(F)F)c1	-	-	-	-	-	-
CCCN1CCC(NCc2cn(C)nc2-c2ccc(Oc3ccccc3)cc2)CC1	-	-	-	-	86	-
COc1ccc(C(C(=O)NC2CCCCC2)N(C(=O)CCCC(=O)Nc2ccccn2)c2ccc3c(c2)OCCO3)cc1 (centres undefined)	-	-	-	-	-	-
CCN(CC)c1ccc(CNc2nc3ccccc3n2CCN2CCCCC2)cc1	-	-	-	92	-	-
O=C(Nc1ccc2c(c1)OCCO2)c1cc2sccc2n1Cc1ccccc1	-	53	-	-	-	-
Cc1ccc(-n2cc(C(=O)c3ccc(F)cc3)nn2)cc1Cl	-	53	-	-	-	-
COc1ccc(-c2nn(-c3ccccc3)cc2/C=C2/SC(=S)N(CCC(=O)O)C2=O)cc1	-	-	-	-	-	-
CCCCC(=O)OCC(=O)Nc1ccc(SC(F)F)cc1	-	-	-	-	-	-
Cc1ccc(-n2ccnc(SCC(=O)NCCc3ccccc3)c2=O)cc1F	-	-	-	-	-	-
COc1ccc(/C=N/Nc2cc(C)nc3c(C)cccc23)cc1	110.7	-	-	-	79.3	-
CCOc1ccc(S(=O)(=O)N2CCC(C(=O)NCCc3ccc(OC)c(OC)c3)CC2)cc1	-	-	-	-	-	-
CCOC(=O)N1CCN(c2cc(N3CCOCC3)c(F)cc2[N+](=O)[O-])CC1	-	51	-	-	-	-
O=S(=O)(NCCC1=CCCCC1)c1ccccc1Cl	-	-	-	-	-	-
Cc1ccc(OC(F)F)c(NC(=O)Nc2cccc(C(F)(F)F)c2)c1	-	75	-	-	-	-
CN1CCN(c2ccc(NC(=S)NC(=O)c3cccc4ccccc34)cc2)CC1	69	-	-	-	64	-
NNc1nc(-c2ccccc2)nc2sc3c(c12)CCCC3	-	79	-	-	-	72
SMILES	Peg3 promoter	TWEAK-Fn14 inh	LMP1 NFkB inh	Shn3 3UTR inh	MITF TRPM1 inh	TROY NFkB inh
O=C(Oc1c(-c2ccccc2)c(=O)n2c3c(cccc13)CC2)c1ccco1	-	-	-	-	-	-
Cc1ccc(CN2C(=O)c3ccccc3NC2c2cc(Br)ccc2O)cc1 (centres undefined)	-	-	-	-	-	-
Cc1nnsc1C(=O)N1CCCC(Nc2ccc(F)c(F)c2)C1 (centres undefined)	-	-	-	-	-	-
Cc1ccc(NC(=O)c2cc3c(s2)CCCC3)cc1S(=O)(=O)Nc1ccccc1Cl	-	78	-	-	-	-
O=C(c1ccc(Cl)cc1)c1c[nH]c(C(=O)C(Cl)(Cl)Cl)c1	58	-	-	-	-	-
COCC(=O)N1CCCC(CNS(=O)(=O)c2ccc(OC)cc2)C1 (centres undefined)	-	-	-	-	-	71
COc1ccc(C(=O)N2CCN(c3ccc([N+](=O)[O-])c(NCCc4ccc(OC)c(OC)c4)c3)CC2)cc1	-	92	-	-	79	63
C/C(N)=C(/C#N)C(=O)CSc1nnc(-c2ccc3c(c2)OCO3)o1	-	83	-	-	-	-
CCCCC(=O)Nc1cc(N(C)C)nc2ccccc12	-	-	-	-	-	-
CC(C)(C)c1ccc(C(=O)N2CCN(Cc3ccccc3)CC2)cc1	-	-	-	-	.	-
O=C(N/N=C/c1ccc2c(c1)OCO2)c1sc2cc(Cl)ccc2c1Cl	-	-	-	-	-	-
c1ccc(-c2ccc(-c3cn4c(n3)CCC4)cc2)cc1	-	55	-	-	-	-
Cc1cc(=O)oc2c(C)c(OCC(=O)N(C)C)ccc12	-	-	42	-	-	-
C[C@H]1CN([C@@H](C)CO)C(=O)CCCn2nncc2CO[C@H]1CN(C)S(=O)(=O)c1ccccc1F	-	-	-	-	.	-
Cn1cc(S(=O)(=O)N2CCc3ccccc32)cc1C(=O)NC(C)(C)C	-	-	-	89	-	-
CCOc1ccccc1NC(=O)c1c(NC(=O)CCC(=O)O)sc2c1CCCCC2	-	-	-	-	-	-
Cc1ccc(OCC(=O)OCC(=O)c2c(N)n(C)c(=O)n(C)c2=O)cc1C	-	-	-	-	-	-
Cc1ccc(C)c(S(=O)(=O)N2CCN(C(=O)c3ccc(C)s3)CC2)c1	-	-	45	-	-	-
COC(=O)c1ccccc1NC(=O)c1ccco1	-	-	-	-	-	-
O=[N+]([O-])c1ccc(NC(c2ccccc2)c2ccc3cccnc3c2O)cc1 (centres undefined)	58	-	57	91	74	-
Cc1ccc(CCNC(=O)C2CCN(S(=O)(=O)c3ccc4c(c3)oc(=O)n4C)CC2)cc1	-	-	-	-	-	-
Cc1ccc(C=Nc2ccccc2C(N)=O)o1	-	-	-	-	-	-
c1ccc(Nc2nnc(-c3cccnc3)s2)cc1	-	51.1	-	-	-	-
O=C(NCc1ccccc1)c1cc(C2COCCN2C(=O)c2ccc(Cl)cc2)on1 (centres undefined)	-	-	.	-	.	-
COc1ccccc1-n1c(SCC(=O)NC(C)(C)C)nc(O)c(Cc2ccccc2)c1=O	-	-	-	-	-	-
